In ChEMBL document CHEMBL3988442, “University of Dundee, Small-Polar-MMV Screening Library” (2021):
For some of these results: Results with a measured potency or affinity are listed apart.

How the values were obtained:
Parameters in all cases: scale not given: direction of the effect not stated beside the values
[1] = biological target: Protein translocase subunit SecA (Escherichia coli (strain K12)) (UniProt P10408); test: Assay to Identify E. coli SecA ATPase Inhibitors; assay type: functional; settings: 30 µM
[2] = biological target: T1, Ubiquitin-activating enzyme e1, putative (Leishmania donovani (strain BPK282A1)) (UniProt E9BSI1); test: Leishmania donovani Ubiquitin Activating Enzyme (LdE1); assay type: functional; settings: 30 µM
T1 sequence (whole entry): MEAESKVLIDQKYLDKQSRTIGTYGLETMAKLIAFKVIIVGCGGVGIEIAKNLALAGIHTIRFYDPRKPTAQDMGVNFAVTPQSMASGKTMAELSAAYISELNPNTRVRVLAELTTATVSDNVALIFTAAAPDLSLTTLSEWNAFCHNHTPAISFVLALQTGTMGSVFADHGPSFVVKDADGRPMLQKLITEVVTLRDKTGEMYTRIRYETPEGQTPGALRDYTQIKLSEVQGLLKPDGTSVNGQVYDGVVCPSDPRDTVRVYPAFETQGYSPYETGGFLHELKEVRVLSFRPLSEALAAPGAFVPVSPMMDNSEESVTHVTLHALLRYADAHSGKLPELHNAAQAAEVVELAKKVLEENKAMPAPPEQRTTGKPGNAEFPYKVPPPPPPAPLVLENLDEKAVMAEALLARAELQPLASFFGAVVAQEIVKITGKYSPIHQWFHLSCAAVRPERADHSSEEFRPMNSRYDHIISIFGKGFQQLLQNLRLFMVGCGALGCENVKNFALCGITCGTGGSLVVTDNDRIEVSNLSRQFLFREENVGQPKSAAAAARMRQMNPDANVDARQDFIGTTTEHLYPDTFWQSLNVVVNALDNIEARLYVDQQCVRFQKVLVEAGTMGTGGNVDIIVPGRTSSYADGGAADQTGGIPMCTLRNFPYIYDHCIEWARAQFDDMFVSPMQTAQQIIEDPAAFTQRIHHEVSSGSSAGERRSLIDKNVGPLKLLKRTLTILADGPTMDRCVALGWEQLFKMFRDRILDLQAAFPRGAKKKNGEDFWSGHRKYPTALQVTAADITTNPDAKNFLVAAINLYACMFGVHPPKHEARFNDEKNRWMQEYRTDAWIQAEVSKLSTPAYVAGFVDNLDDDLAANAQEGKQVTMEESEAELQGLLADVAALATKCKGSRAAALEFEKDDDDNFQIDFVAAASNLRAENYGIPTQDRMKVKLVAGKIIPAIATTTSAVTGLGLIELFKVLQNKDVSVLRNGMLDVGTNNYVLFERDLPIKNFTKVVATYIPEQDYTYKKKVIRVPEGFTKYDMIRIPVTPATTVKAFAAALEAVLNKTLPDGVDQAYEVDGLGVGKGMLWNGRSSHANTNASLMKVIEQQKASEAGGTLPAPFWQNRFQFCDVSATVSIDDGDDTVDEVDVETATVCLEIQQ

[3] = biological target: AMP-activated protein kinase, AMPK (Homo sapiens) (UniProt P54646+O43741+P54619+Q9UGJ0+Q9Y478+Q13131+Q9UGI9); test: AMP-dependent Kinase enzyme assay. An in vitro enzyme assay that detects ADP turnover that is directly proportional to AMPK activity. This uses naive AMPK that is activated during the assay with MK-8722; assay type: functional; settings: 30 µM
[4] = biological target: Sialic acid-binding Ig-like lectin 9 (Homo sapiens) (UniProt Q9Y336); test: Hs-Siglec9 ALPHAscreen SOP 20170721; settings: 10 µM
Trypanosoma cruzi = test: Trypanosoma cruzi phosphomannomutase and mannose-1-phosphate guanylyltransferase assay; assay type: functional; settings: 10 µM
[5] = biological target: T2, Arginase-2, mitochondrial (Homo sapiens) (UniProt P78540); test: in vitro enzyme assay to detect the production of urea directly proportional to the activity of Arginase II; assay type: functional; settings: 33.3 µM; also: in the data most compounds retested in dose-response had high values
T2 sequence (whole entry): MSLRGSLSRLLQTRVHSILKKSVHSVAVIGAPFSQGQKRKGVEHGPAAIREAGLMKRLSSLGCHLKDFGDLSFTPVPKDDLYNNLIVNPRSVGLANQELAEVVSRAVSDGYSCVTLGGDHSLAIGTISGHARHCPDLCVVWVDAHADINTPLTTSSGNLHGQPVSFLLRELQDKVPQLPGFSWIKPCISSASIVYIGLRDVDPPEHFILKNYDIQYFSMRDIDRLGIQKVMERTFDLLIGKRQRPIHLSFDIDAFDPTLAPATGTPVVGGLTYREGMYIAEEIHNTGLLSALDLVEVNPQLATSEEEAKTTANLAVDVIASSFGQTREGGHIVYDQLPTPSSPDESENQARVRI

[6] = biological target: T3, Proteasome subunit beta (Trypanosoma cruzi) (UniProt O96673); test: Trypanosoma cruzi proteasome chymotrypsin-like activity (TcProtChymo) assay.; also: in the data most compounds retested in dose-response had high values; assay type: functional; settings: 9.37 µM
T3 sequence (whole entry): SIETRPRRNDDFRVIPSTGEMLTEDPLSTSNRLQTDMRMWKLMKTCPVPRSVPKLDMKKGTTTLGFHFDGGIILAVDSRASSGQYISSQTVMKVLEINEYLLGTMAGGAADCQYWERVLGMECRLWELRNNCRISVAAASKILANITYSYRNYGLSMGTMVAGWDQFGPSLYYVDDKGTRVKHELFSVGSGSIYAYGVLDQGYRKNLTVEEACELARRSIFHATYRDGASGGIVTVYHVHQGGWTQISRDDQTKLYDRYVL

Homo sapiens = species on record: Homo sapiens; test: To identify inhibition of the IFN signalling (Jak-Stat) pathway via expression of an eGFP reporter gene under the control of an IFN-stimulated response element (ISRE) containing MxA promoter.; assay type: functional; settings: 30 µM
[7] = biological target: T4, Tyrosyl-tRNA synthetase, putative (Trypanosoma cruzi (strain CL Brener)) (UniProt Q4DSP6); test: Trypanosoma cruzi tyrosyl tRNA synthetase (TcYRS) _High Tyrosine SOP; assay type: functional; settings: 30 µM; also: in the data most compounds retested in dose-response had high values
T4 sequence (whole entry): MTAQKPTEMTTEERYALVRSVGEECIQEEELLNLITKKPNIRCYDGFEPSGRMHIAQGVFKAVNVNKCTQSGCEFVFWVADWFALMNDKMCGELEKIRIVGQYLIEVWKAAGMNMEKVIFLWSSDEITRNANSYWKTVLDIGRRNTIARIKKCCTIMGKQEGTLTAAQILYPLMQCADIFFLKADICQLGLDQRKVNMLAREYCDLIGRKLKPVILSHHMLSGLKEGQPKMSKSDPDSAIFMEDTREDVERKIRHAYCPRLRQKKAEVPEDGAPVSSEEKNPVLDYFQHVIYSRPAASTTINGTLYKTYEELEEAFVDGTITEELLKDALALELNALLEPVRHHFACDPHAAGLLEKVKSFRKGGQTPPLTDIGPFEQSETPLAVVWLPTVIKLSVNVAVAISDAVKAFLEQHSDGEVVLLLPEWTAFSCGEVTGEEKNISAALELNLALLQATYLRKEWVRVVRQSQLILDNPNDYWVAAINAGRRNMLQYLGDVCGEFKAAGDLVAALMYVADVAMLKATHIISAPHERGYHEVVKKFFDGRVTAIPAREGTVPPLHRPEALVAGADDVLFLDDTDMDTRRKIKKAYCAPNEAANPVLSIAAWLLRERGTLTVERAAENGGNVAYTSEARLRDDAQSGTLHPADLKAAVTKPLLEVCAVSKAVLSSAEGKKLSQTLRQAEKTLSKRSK

[8] = biological target: T4, Tyrosyl-tRNA synthetase, putative (Trypanosoma cruzi (strain CL Brener)); test: Trypanosoma cruzi tyrosyl tRNA synthetase (TcYRS) SOP; assay type: functional; settings: 30 µM
[9] = biological target: Chromo domain-containing protein 1 (Saccharomyces cerevisiae (strain ATCC 204508 / S288c) (Baker's yeast)) (UniProt P32657); test: ScCHD-1 Enzyme Inhibition Assay; assay type: functional; settings: 30 µM; also: in the data most compounds retested in dose-response had high values
Sequence of Chromo domain-containing protein 1 (Saccharomyces cerevisiae (strain ATCC 204508 / S288c) (Baker's yeast)) (P32657 whole entry, the tested form may be a part): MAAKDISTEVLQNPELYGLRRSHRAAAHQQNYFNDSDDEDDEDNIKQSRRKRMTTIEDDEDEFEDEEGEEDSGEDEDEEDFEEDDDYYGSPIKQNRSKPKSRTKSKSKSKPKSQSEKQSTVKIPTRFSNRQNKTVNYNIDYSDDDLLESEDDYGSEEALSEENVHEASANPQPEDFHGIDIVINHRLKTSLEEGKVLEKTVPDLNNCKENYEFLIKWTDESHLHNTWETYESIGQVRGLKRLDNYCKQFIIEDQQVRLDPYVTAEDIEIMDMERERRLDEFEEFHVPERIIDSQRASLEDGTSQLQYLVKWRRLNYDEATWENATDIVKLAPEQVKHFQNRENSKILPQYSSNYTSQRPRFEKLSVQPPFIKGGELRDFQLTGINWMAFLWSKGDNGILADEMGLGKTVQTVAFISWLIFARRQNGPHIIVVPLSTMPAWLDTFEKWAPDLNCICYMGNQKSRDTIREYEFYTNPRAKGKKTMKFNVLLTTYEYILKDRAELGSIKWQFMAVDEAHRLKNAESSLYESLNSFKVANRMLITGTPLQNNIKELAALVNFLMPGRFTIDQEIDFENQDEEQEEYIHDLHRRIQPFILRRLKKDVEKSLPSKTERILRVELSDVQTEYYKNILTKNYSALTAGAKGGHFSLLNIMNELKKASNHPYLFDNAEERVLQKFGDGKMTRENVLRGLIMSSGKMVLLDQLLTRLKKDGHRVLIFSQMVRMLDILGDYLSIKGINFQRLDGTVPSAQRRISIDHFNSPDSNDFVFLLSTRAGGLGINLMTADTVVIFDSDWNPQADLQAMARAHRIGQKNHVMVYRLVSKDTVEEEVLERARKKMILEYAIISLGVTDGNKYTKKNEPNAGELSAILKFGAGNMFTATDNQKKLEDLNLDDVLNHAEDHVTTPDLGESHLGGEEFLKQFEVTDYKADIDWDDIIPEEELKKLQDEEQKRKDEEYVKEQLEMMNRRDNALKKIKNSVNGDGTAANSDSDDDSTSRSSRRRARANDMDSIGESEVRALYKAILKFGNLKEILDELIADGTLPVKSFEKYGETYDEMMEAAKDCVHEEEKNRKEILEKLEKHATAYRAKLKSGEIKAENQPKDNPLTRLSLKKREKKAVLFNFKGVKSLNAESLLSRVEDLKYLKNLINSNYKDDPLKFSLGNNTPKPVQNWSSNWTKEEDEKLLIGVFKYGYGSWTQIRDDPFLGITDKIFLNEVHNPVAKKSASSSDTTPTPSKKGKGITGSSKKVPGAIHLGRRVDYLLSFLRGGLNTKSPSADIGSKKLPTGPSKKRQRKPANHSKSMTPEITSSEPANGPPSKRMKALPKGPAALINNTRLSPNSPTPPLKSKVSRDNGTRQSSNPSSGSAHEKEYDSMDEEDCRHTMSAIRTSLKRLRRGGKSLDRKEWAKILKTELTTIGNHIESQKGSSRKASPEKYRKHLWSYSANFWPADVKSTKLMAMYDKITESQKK

Sequence of Protein translocase subunit SecA (Escherichia coli (strain K12)) (P10408 whole entry): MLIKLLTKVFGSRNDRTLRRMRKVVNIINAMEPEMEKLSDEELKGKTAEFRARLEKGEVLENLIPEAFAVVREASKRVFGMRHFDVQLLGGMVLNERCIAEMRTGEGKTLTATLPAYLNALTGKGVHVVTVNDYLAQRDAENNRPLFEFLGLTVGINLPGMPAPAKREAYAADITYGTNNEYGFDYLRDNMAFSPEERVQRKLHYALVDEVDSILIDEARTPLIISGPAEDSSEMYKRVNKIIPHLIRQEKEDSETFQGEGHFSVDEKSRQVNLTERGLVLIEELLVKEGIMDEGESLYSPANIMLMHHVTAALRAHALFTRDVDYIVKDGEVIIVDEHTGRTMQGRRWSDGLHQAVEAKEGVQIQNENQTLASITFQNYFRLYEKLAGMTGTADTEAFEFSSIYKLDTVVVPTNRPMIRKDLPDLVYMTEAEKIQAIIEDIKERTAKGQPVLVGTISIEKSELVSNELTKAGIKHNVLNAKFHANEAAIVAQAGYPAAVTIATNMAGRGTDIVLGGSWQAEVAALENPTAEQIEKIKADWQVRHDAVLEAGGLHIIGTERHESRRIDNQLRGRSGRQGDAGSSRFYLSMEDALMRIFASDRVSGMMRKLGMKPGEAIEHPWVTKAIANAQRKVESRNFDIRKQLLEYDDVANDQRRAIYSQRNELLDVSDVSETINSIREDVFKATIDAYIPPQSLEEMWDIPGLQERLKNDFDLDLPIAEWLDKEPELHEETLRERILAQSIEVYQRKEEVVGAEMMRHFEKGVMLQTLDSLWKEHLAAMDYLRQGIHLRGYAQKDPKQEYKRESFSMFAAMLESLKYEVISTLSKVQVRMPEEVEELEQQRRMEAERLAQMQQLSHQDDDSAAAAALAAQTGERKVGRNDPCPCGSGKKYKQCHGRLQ
Sequence of Sialic acid-binding Ig-like lectin 9 (Homo sapiens) (Q9Y336 whole entry): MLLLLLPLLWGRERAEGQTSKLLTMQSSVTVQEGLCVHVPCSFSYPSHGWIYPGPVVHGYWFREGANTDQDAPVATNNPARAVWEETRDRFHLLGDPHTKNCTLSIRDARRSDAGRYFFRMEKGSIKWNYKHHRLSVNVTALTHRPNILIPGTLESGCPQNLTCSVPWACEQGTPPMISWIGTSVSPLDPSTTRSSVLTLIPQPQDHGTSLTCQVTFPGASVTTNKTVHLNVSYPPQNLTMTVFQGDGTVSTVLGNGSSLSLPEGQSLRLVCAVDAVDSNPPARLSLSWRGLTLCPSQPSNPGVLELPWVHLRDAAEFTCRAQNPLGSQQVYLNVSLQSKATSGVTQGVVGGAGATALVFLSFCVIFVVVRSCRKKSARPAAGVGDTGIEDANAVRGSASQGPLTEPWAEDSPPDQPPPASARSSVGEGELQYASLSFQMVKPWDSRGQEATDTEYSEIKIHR

SMILES | Percent Effect [1] | Percent Effect [2] | Percent Effect [3] | Percent Effect [4] | Percent Effect (Trypanosoma cruzi) | Percent Effect [5] | Percent Effect [6] | Percent Effect (Homo sapiens) | Percent Effect [7] | Percent Effect [8] | Percent Effect [9]
CC(C)C(C)NC(=O)Nc1ccc(CS(C)(=O)=O)cc1 (stereo unspecified) | -5.9% | 5.26% | 7.91% | 3.79% | 4.77% | -14.2% | 15.6% | 12.9% | -5.32% | 10.4% | -1.16%
Cc1nccnc1N1CC[C@@H](NC(=O)c2cnccn2)[C@H](O)C1 | -5.54% | 13.5% | -3.54% | 17.2% | 7.53% | 2.86% | 3.62% | 2.71% | 2.65% | 14.6% | -0.902%
CCc1nc(C2CCCN(C(=O)CN(C)S(C)(=O)=O)C2)no1 (stereo unspecified) | -5.19% | 18.2% | -2.51% | -7.32% | 6.95% | -2.32% | 9.3% | 0.959% | 6.67% | 21.2% | -25.7%
CCOc1ccc(C(C)NC(=O)N2CCC(C(N)=O)CC2)cc1OC (stereo unspecified) | -4.66% | 10.8% | 4.64% | 6.99% | 6.76% | 1.43% | 14.7% | 4.99% | 5.82% | 12.2% | -0.606%
CC(CCc1ccco1)NC(=O)Nc1cc(C(F)(F)F)c[nH]c1=O (stereo unspecified) | -8.08% | 7.89% | 40.7% | 3.56% | 0.467% | -3.24% | 13.1% | 17% | 7.39% | 13.6% | -2%
Cc1nn(C)c(C)c1NC(=O)CN1CCc2c(nc(C3CC3)n2C)C1 | 0.84% | -5.41% | 0.981% | 13.1% | 6.76% | -5.71% | 4.14% | 1.97% | -0.529% | 7.32% | -8.76%
COC(=O)[C@H](C)NC(=O)c1cc(-c2cccc(Cl)c2)no1 | -6.04% | 5.26% | -4.37% | -0.548% | 2.43% | -4.73% | 21.2% | 6.45% | 5.32% | 10.4% | -8.08%
CC(C)C(=O)NCC(=O)N(C)C1CCCN(CCc2ccccc2)C1 (stereo unspecified) | -2.17% | 10.8% | 0.942% | 15.5% | 4.25% | -0.952% | 11.9% | -0.751% | 3.7% | 4.88% | -5.28%
CC(=O)NCCNC(=O)c1sc(-c2ccc(Cl)s2)nc1C | -6.51% | 10.8% | 5.52% | -4.05% | -5.29% | 1.29% | 4.67% | 11.1% | 0.99% | -79.3% | -0.599%
COCCO[C@H]1CCN(C(=O)c2ccno2)[C@H]1Cc1cnn(C)c1 | -1.65% | -2.7% | -2.17% | -4.71% | -2.54% | 1.67% | 2.79% | -28.8% | 4.95% | -3.66% | 1.61%
c1ccc2c(N3CCCCC3Cn3cncn3)ncnc2c1 (stereo unspecified) | -4.99% | 2.67% | -0.541% | 0.114% | -0.876% | 3.12% | 8.54% | 16.2% | 2.73% | 6.17% | -6.35%
